NPSR antag – blocks cAMP signaling of the human neuropeptide S receptor. Potency, µM (titrated, usually from 38.3 µM), for the others: at the top dose activity change, negative = inhibition, actives largely listed as inhibitors. CHO-NPSR cells, cAMP TR-FRET, antagonist mode. hit rate 1% among 220,000. AID 1461; also: potency is read from the fitted curve at half-maximal effect; % is scaled to controls: 0 for no effect and ±100 for the full control effect; nearly all actives have a fitted effect of over 50% in size
MBNL1 CUG block – inhibitors of human MBNL1 binding to CUG repeat RNA. Q9NR56. TR-FRET MBNL1-His/biotin-(CUG)12 binding, 665/545 ratio. Potency, µM (titrated, usually from 57.5 µM), for the others: at the highest dose activity change, negative = inhibition, actives largely listed as inhibitors. hit rate 0.036% among 280,000; active = well fitted inhibition curve with a large enough effect in the signal ratio, with a control signal flat, not every such curve was filed as active; inconclusive = small, poorly fitted or top-dose-only effect, or effect the other way, or a change in a side signal; inactive = no such curve, though single readings can be large or run the other way; the % refers to the signal ratio; also: potency is read from the fitted curve at half-maximal effect; % is scaled to controls: 0 for no effect and ±100 for the full control effect
Target sequence (Q9NR56 whole entry, looked up): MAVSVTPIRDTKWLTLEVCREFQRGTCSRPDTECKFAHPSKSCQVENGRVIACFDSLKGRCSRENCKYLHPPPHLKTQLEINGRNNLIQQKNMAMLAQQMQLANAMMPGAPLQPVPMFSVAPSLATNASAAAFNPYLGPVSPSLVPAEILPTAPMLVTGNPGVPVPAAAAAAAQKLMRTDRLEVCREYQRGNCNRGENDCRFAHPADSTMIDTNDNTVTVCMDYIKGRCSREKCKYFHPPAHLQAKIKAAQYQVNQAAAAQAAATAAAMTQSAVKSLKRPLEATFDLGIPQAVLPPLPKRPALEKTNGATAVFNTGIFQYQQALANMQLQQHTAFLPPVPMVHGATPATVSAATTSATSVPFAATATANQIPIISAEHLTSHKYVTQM
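His-tagged MBNL1 binding to biotinylated (CUG)12 RNA was measured by TR-FRET using terbium anti-His antibody (0.055 ng/ul final) and streptavidin-XL665 (5 nM final). Compounds were titrated 92 nM to 58 uM; 60 min at room temperature.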
LMNA splice mod – changes lamin A minigene splicing in HeLa cells; HeLa LMNA splicing GFP/RFP minigene ratio, 48 h; Potency, µM (top dose mostly 46.1 µM), without a hit: at the highest dose ratio change, negative = inhibition, hits mostly inhibitors; hit rate 0.01% among 200,000; AID 1487; active = well fitted inhibition curve with a large enough effect in the signal ratio, with a control signal flat, not every such curve was filed as active; inconclusive = small, poorly fitted or top-dose-only effect, or effect the other way, or a change in a side signal; the % refers to the signal ratio; also: potency is read from the fitted curve at half-maximal effect; % is scaled to controls: 0 for no effect and ±100 for the full control effect
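S3 HeLa cells stably expressing lamin A-EGFP splicing minigene plus DsRed2, 600 cells/well, 48 h compound exposure at 37C. Laser-scanning cytometry; analysed as GFP (500-530 nm)/RFP (575-640 nm) total intensity ratio; 0.5% DMSO vehicle.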
HttQ103 aggreg – inhibitors of mutant huntingtin aggregate formation in PC12 cells | Potency, µM (top dose mostly 46.1 µM), for the others: at the highest dose activity change, negative = inhibition, hits mostly inhibitors | PC12 HttQ103-GFP aggregates, Acumen cytometry, 40 h | hit rate 1.1% among 220,000; also: potency is read from the fitted curve at half-maximal effect; % is scaled to controls: 0 for no effect and ±100 for the full control effect; nearly all actives have a fitted effect of over 60% in size
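Using laser scanning cytometry, GFP-positive aggregates were counted after lysis of PC12 cells induced with 100 nM tebufenozide to express HTT exon 1 Q103–GFP. Compounds were tested in titration.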
HTT ATP protect – Huntington cell model cytoprotection by ATP luminescence | PC12 HTT-Q103 induced, cytoprotection, ATP luminescence, 40 h | Potency, µM (top dose mostly 56.4 µM), inactives show cytoprotection (ATP increase), hits mostly activators | hit rate 0.14% among 230,000 | AID 1471; also: potency is read from the fitted curve at half-maximal effect; % of control where 0% means no effect; nearly all actives have a fitted effect of over 45% in size
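PC12 cells stably carrying ecdysone-inducible Htt exon 1 (Q103)–GFP were induced with 100 nM tebufenozide (final) alongside library compounds in a dose series. Cytoprotection was scored as retained ATP by ATPlite luminescence.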
CBFb RUNX1 block – CBF-beta/RUNX1 interaction disruption; Potency, µM (titrated, usually from 59.8 µM), inactives show top-dose activity, negative = inhibition, hits mostly inhibitors; 230,000 tested, under 10 active; AID 1477; AlphaScreen CBFb-His/RUNX1-biotin binding, biochemical; also: % of control where 0% means no effect
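CBF-beta (His) and RUNX1 (biotin), 30 nM each; 20 min preassociation; + compound, 15 min; + beads 50 ng each (Ni, streptavidin), 90 min; RT; AlphaScreen read.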
* marks the source's active call; other numbers are inactive results; ? = inconclusive; . = no result shown; ! = a repeat was not active; [ ] = remark or other dose. Most compounds without a hit are left out; they make up all but 1.1% or so of the library. Unless noted, calls follow the shape of the dose curve; as a rule, active = well fitted curve in the direction sought with a large enough effect; inconclusive = small, poorly fitted or top-dose-only effect, or another doubt; inactive = no such curve, though single readings can be large; an effect the other way counts as inactive or inconclusive.

SMILES | NPSR antag | MBNL1 CUG block | LMNA splice mod | HttQ103 aggreg | HTT ATP protect | CBFb RUNX1 block
CCOC(=O)C(O)(c1ccc(N(CC)C(=O)OC)cc1)C(F)(F)F (centres undefined) | -13%[46.1 µM] | -16% | -8% | 1.6µM* | -2%[0.074 µM] | 13%
O=C(O)[C@@H]1[C@H](C(=O)O)[C@]2(Cl)C(Cl)=C(Cl)[C@@]1(Cl)C2(Cl)Cl | . | . | . | . | 0%[10 µM] | .
O=C(O)C(Cl)(Cl)Br | . | . | . | . | -9% | 10%[21.7 µM]
COc1ccc(N2C(=O)/C(=C/C=C/c3ccccc3[N+](=O)[O-])C(=O)NC2=S)cc1 | 10µM* | -4% | . | -8% | 29% | -20%
CCCC[N+]1(C)[C@@H]2CC(OC(=O)[C@@H](CO)c3ccccc3)C[C@H]1[C@H]1O[C@H]12 (some centres undefined) | . | . | . | . | -8%[1.9 µM] | .
Clc1cncc(N2CCNCC2)n1 | . | . | . | . | 0.16µM*! | 20%
Cc1nn(Cc2ccc(Cl)cc2Cl)c(Cl)c1C(=O)O | 0% | -6% | . | -5% | 16% | 1%
N#CSCSC#N | . | . | . | . | -93% | 4%[21.7 µM]
Cc1cc(C)cc(N2C(=O)NC(=O)/C(=C\c3cccn3-c3ccc(Cl)cc3)C2=O)c1 | 5µM* | -6% | -1% | -17% | -12% | 24%
CCCCC/C=C\C/C=C\C/C=C\C/C=C\CCCC(=O)NCCCl | . | . | . | . | -21% | -12%
CCCCOCCCn1c(N)c(C(=O)OCCOC)c2nc3ccccc3nc21 | -15%[46.1 µM] | ? | 13% | 13µM* | 7% | 3%
O=C1NC(=S)N(Cc2ccco2)C(=O)/C1=C\c1cccs1 | -15% | -3% | . | -2% | ? | .
c1ccc2c(CN3CCCCCCC3)c[nH]c2c1 | 0%[46.1 µM] | 7% | ? | 13µM* | -85% | 0%
CC(C)c1ccc(C(O)(C(=O)O)c2ccc(C(C)C)cc2)cc1 | . | . | . | . | -7%[10 µM] | .
CCOP(=O)(Cc1ccc(C(=O)CC)o1)OCC | 5% | -1% | . | -2%[9.22 µM] | -4%[10 µM] | 3%
N[C@@H](Cc1cc(O)c(O)cc1O)C(=O)O | . | . | . | . | -2%[1.9 µM] | .
CCCCn1c(N)c(C(=O)OCCOC)c2nc3ccccc3nc21 | -22% | 27% | . | -4%[9.22 µM] | -5%[10 µM] | 12%
N[C@]1(C(=O)O)CC[C@@H](C(=O)O)C1 | . | . | . | . | -7%[1.9 µM] | .
CC(C)C[C@H]1C(=O)N2CCC[C@@H]2[C@]2(O)O[C@](NC(=O)[C@@H]3C=C4c5cccc6[nH]c(Br)c(c56)C[C@H]4N(C)C3)(C(C)C)C(=O)N12 | . | . | . | . | 3% | -4%[21.7 µM]
CCN1C[C@]2(C)CC[C@@H](O)[C@]34[C@@H]5CC6[C@@H](OC)C[C@@](O)([C@H]5[C@@H]6O)[C@@H](C[C@@H]23)[C@H]14 | . | . | . | . | -4%[1.9 µM] | .

Screening results as filed in PubChem.
